Measured values published in ChEMBL document CHEMBL3988442, “University of Dundee, Small-Polar-MMV Screening Library” (2021).
For some assays here: Potency and affinity values are given separately.

Tests used:
Parameters in all cases: scale not given: direction of the effect not stated beside the values
[1] = target: Protein translocase subunit SecA (Escherichia coli (strain K12)) (UniProt P10408); assay: Assay to Identify E. coli SecA ATPase Inhibitors; format: functional; conditions: 30 µM
[2] = target: T1, Ubiquitin-activating enzyme e1, putative (Leishmania donovani (strain BPK282A1)) (UniProt E9BSI1); assay: Leishmania donovani Ubiquitin Activating Enzyme (LdE1); format: functional; conditions: 30 µM
T1 sequence (whole entry): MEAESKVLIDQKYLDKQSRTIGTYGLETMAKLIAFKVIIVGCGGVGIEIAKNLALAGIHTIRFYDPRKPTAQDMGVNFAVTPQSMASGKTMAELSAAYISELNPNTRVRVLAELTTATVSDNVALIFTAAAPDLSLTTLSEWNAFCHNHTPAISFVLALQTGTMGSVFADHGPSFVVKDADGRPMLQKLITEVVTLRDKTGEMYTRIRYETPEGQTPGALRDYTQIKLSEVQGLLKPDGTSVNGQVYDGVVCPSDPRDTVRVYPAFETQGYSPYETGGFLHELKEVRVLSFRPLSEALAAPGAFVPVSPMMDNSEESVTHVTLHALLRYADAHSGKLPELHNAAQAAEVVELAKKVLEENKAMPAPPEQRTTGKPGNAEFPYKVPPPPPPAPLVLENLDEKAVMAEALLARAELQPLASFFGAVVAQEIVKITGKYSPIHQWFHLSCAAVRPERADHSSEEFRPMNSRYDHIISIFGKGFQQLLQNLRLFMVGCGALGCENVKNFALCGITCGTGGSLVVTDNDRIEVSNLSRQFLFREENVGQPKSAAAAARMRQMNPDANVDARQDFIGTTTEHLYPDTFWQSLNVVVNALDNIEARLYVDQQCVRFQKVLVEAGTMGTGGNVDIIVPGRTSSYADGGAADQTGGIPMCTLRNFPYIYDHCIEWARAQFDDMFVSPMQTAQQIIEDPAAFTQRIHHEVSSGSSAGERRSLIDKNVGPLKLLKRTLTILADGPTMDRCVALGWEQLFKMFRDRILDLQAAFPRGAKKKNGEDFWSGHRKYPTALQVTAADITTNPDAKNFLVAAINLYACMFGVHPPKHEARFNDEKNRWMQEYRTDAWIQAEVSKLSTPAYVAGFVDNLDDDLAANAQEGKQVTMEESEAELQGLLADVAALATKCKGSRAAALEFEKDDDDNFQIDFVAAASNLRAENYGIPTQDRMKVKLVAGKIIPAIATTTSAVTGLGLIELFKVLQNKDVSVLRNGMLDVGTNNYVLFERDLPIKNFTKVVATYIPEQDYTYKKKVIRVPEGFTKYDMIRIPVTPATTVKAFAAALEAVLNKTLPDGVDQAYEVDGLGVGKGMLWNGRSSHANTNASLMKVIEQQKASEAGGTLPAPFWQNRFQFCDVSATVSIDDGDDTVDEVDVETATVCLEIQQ

[3] = target: AMP-activated protein kinase, AMPK (Homo sapiens) (UniProt P54646+O43741+P54619+Q9UGJ0+Q9Y478+Q13131+Q9UGI9); assay: AMP-dependent Kinase enzyme assay. An in vitro enzyme assay that detects ADP turnover that is directly proportional to AMPK activity. This uses naive AMPK that is activated during the assay with MK-8722; format: functional; conditions: 30 µM
[4] = target: Sialic acid-binding Ig-like lectin 9 (Homo sapiens) (UniProt Q9Y336); assay: Hs-Siglec9 ALPHAscreen SOP 20170721; conditions: 10 µM
Sequence of Sialic acid-binding Ig-like lectin 9 (Homo sapiens) (Q9Y336 whole entry): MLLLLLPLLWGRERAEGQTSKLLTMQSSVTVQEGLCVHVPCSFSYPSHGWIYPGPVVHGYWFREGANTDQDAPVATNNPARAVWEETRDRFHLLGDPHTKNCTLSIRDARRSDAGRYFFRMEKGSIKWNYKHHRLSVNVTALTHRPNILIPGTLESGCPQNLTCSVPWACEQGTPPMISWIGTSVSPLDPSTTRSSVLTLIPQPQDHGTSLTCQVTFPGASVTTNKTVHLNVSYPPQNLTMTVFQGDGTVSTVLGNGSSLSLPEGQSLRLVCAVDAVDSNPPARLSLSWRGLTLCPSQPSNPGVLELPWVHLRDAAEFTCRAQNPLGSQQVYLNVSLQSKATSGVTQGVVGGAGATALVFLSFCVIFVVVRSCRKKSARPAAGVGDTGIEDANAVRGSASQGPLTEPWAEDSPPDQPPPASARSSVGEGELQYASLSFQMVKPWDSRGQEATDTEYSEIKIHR

Trypanosoma cruzi = assay: Trypanosoma cruzi phosphomannomutase and mannose-1-phosphate guanylyltransferase assay; format: functional; conditions: 10 µM
[5] = target: T2, Arginase-2, mitochondrial (Homo sapiens) (UniProt P78540); assay: in vitro enzyme assay to detect the production of urea directly proportional to the activity of Arginase II; format: functional; conditions: 33.3 µM; also: in the data most compounds retested in dose-response had high values
T2 sequence (whole entry): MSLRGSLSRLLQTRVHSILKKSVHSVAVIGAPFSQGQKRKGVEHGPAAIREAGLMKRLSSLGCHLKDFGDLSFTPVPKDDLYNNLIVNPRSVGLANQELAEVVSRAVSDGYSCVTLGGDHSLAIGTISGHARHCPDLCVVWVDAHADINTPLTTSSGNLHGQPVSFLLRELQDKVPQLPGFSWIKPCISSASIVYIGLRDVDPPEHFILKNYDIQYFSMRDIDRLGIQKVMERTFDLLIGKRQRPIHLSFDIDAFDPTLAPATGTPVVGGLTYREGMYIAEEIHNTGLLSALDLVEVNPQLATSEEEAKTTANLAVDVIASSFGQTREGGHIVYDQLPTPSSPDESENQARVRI

[6] = target: T3, Proteasome subunit beta (Trypanosoma cruzi) (UniProt O96673); assay: Trypanosoma cruzi proteasome chymotrypsin-like activity (TcProtChymo) assay.; also: in the data most compounds retested in dose-response had high values; format: functional; conditions: 9.37 µM
T3 sequence (whole entry): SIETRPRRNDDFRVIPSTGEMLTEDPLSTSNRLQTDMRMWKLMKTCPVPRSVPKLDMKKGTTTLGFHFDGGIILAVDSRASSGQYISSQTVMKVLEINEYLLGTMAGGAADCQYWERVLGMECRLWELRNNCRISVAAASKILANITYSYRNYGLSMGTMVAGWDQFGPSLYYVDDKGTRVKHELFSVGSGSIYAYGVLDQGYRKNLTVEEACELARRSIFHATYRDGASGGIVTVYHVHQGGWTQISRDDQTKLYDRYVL

Homo sapiens = species: Homo sapiens; assay: To identify inhibition of the IFN signalling (Jak-Stat) pathway via expression of an eGFP reporter gene under the control of an IFN-stimulated response element (ISRE) containing MxA promoter.; format: functional; conditions: 30 µM
[7] = target: T4, Tyrosyl-tRNA synthetase, putative (Trypanosoma cruzi (strain CL Brener)) (UniProt Q4DSP6); assay: Trypanosoma cruzi tyrosyl tRNA synthetase (TcYRS) _High Tyrosine SOP; format: functional; conditions: 30 µM; also: in the data most compounds retested in dose-response had high values
T4 sequence (whole entry): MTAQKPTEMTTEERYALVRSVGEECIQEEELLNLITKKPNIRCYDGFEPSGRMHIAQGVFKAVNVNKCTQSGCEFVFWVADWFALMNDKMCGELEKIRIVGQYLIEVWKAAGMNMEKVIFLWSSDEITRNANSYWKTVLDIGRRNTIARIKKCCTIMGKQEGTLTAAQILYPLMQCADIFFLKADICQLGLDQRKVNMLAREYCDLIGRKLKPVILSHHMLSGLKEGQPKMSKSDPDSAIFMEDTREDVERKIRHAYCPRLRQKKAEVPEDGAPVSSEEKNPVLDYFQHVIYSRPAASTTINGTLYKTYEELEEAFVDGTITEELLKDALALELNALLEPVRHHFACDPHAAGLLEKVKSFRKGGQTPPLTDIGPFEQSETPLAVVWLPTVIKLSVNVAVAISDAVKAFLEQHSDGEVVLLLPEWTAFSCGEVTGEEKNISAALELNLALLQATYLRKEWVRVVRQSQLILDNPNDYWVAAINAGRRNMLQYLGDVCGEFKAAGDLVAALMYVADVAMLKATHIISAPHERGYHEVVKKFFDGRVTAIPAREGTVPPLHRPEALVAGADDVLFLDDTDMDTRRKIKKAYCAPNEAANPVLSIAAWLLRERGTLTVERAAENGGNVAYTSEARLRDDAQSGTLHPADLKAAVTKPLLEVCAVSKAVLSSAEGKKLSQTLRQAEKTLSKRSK

[8] = target: T4, Tyrosyl-tRNA synthetase, putative (Trypanosoma cruzi (strain CL Brener)); assay: Trypanosoma cruzi tyrosyl tRNA synthetase (TcYRS) SOP; format: functional; conditions: 30 µM
[9] = target: Chromo domain-containing protein 1 (Saccharomyces cerevisiae (strain ATCC 204508 / S288c) (Baker's yeast)) (UniProt P32657); assay: ScCHD-1 Enzyme Inhibition Assay; format: functional; conditions: 30 µM; also: in the data most compounds retested in dose-response had high values
Sequence of Chromo domain-containing protein 1 (Saccharomyces cerevisiae (strain ATCC 204508 / S288c) (Baker's yeast)) (P32657 whole entry, the tested form may be a part): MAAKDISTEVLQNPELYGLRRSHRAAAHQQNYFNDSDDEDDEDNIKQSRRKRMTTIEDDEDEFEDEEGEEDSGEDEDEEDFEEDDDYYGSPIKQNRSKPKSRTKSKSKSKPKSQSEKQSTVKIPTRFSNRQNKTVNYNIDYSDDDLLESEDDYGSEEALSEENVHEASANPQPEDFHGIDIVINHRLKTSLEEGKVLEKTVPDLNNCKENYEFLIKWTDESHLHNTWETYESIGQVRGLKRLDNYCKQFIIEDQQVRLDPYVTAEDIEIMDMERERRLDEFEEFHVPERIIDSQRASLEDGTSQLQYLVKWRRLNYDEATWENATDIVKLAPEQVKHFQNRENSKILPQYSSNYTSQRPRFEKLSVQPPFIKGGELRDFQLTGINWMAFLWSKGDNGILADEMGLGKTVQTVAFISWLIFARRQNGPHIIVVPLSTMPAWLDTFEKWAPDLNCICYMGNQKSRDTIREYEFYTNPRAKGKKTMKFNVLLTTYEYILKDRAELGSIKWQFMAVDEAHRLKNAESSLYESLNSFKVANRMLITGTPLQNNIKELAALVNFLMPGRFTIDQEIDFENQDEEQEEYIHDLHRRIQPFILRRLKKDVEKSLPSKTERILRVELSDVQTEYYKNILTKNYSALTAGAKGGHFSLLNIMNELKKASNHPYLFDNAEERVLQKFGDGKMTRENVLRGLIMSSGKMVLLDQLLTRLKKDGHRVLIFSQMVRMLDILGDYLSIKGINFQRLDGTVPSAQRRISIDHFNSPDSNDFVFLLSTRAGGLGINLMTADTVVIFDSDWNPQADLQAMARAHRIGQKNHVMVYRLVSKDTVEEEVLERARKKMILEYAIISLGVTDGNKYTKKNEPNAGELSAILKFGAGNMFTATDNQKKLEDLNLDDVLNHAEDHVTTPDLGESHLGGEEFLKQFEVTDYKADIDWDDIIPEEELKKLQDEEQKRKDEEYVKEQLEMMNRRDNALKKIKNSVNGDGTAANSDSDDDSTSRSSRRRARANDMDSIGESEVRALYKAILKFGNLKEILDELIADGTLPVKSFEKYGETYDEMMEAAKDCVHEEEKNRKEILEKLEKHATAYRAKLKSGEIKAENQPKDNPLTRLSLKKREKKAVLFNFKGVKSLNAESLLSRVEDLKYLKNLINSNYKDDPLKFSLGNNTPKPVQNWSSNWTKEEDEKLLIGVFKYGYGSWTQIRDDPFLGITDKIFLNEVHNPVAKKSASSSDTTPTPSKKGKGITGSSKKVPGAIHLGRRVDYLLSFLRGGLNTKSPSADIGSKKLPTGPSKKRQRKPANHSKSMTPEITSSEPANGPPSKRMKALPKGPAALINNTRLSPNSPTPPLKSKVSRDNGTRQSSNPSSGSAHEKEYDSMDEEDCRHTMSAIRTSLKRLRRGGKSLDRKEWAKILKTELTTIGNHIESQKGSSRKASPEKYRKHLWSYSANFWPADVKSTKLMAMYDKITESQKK

Sequence of Protein translocase subunit SecA (Escherichia coli (strain K12)) (P10408 whole entry): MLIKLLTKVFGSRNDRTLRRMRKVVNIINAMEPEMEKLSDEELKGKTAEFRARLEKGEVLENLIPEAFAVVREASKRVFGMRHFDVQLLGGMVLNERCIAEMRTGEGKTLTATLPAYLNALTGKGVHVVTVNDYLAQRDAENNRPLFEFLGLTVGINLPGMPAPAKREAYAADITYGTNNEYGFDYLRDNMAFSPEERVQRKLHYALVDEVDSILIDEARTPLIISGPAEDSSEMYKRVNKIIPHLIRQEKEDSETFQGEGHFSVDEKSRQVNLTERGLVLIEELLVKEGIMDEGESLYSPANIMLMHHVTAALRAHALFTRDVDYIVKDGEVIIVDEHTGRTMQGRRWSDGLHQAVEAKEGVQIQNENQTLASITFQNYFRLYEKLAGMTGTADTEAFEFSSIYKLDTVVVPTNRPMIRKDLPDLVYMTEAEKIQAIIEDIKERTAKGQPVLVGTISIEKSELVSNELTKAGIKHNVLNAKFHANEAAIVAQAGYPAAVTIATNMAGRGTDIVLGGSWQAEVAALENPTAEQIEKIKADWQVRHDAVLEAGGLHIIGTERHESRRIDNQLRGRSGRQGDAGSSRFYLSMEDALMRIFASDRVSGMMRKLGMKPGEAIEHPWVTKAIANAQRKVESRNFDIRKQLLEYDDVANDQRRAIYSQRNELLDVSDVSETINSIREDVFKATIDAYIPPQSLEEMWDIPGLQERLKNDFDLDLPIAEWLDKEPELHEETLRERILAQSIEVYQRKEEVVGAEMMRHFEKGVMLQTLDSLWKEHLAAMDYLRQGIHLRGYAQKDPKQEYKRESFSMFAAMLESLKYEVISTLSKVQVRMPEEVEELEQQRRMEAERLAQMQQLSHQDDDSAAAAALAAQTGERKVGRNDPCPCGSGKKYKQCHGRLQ

Structure (SMILES) | Percent Effect [1] [%] | Percent Effect [2] [%] | Percent Effect [3] [%] | Percent Effect [4] [%] | Percent Effect (Trypanosoma cruzi) [%] | Percent Effect [5] [%] | Percent Effect [6] [%] | Percent Effect (Homo sapiens) [%] | Percent Effect [7] [%] | Percent Effect [8] [%] | Percent Effect [9] [%]
CN1CCN(C2CCN(CCOc3ccc(F)cc3)CC2)C1=O | -8.87 | 2.6 | 0.436 | -4 | -3.18 | -0.356 | 4.05 | 37.8 | 0 | 0 | -7.75
CS(=O)(=O)CCC(=O)Nc1cnn(-c2ccccc2Cl)c1 | -5.57 | 13.5 | -8 | 12.3 | 2.88 | -0.185 | 6.28 | 6.38 | 7.92 | 18.3 | -8.04
CCn1ccnc1CN1CCN(Cc2ccc(C#N)cc2)CC1 | -5.95 | 21.1 | -10.9 | -5.15 | 9.96 | -4.6 | 15.9 | 19.8 | 3.43 | 19.5 | -11.6
CCOCCCNC(=O)c1cc(C(C)C)nc(N2CCCCCC2)n1 | 0.305 | -12 | 4.38 | -7.72 | -5.5 | -16 | 16.3 | 17 | 10.6 | 12.8 | -11.2
CC(NC(=O)NCCCN(C)S(C)(=O)=O)c1cccc(Cl)c1 (configuration not stated) | 1.78 | 6.33 | 0.875 | -4.21 | -2.97 | 0.215 | 11.8 | 13.8 | 9.38 | 7.59 | 0.197
CCOc1ccccc1OC1CCN(C(=O)c2ccc(=O)[nH]n2)CC1 | -2.99 | 13.2 | 2.58 | 7.38 | 3.76 | 2.3 | 12.9 | 6.53 | 5.39 | 19.5 | -2.32
O=C(Nc1ccccn1)N(CCO)Cc1ccsc1 | -2.18 | 10.5 | 4.91 | 14.4 | 0.564 | 0 | 11.2 | 9.82 | 8.33 | 17.1 | -3.38
Cc1noc(C)c1CNC(=O)c1ccc(NC2CC2)nc1 | -5.61 | 5.26 | -12.2 | 12.7 | 7.94 | -2.52 | -0.0846 | 3.38 | 7.39 | 25.9 | -5.7
NS(=O)(=O)CCNC(=O)c1nnn(-c2ccccc2)c1C1CC1 | 0.0352 | 2.7 | 0.144 | -1.59 | -8.4 | 2.92 | 12.1 | 1.92 | 4.95 | 6.1 | -4.86
Cc1ccccc1-c1cc(C(=O)N2CCn3c(C)nnc3C2)[nH]n1 | -5.53 | 10.5 | -1.51 | 3.48 | 6.01 | 0 | 4.34 | 4.27 | -0.49 | 17.1 | -10.8
Cc1occc1C(=O)Nc1ccnc(OC2CCOC2)c1 (configuration not stated) | -0.474 | 6.94 | -7.48 | 6.54 | 4.57 | 7.95 | 14.7 | 3.88 | -2.1 | 2.56 | -2.37
Cn1ccc(C(=O)N2CCCC(n3cncn3)C2)cc1=O (configuration not stated) | -7.5 | 10.4 | -3.42 | 0.542 | 5.97 | -6.11 | 11.9 | -3.24 | 3.81 | 9.41 | -18.8
O=C(CNC(=O)N1CCc2c([nH]c3ccc(Cl)cc23)C1)N1CCOCC1 | -8.87 | -4 | 11.7 | -3.55 | -2.55 | -20.2 | 10.5 | 7.25 | -3.17 | -5.13 | -12.6
COCc1n[nH]/c(=N/C(=O)COc2cnc(C)cc2O)s1 | -1.58 | -5.26 | 2.8 | 1.24 | -6.33 | -1.18 | 9.3 | -1.08 | 3.19 | 5.2 | -4.33
Cc1ccc(-c2nc(CN3CCOC(c4ccccc4)C3)cs2)o1 (configuration not stated) | 0.984 | -24.3 | -0.197 | 6.73 | 2.7 | 3.81 | 12.6 | -17.4 | 3.7 | 0 | 17.1
COc1ccc(OC)c(C2C3=C(COC3=O)Nc3[nH]nc(C)c32)c1 (configuration not stated) | -1.85 | 17.3 | 0.267 | -8.04 | 5.11 | 17.1 | 3.33 | 7.65 | 4.23 | 10.3 | -11.1
Clc1ccc2oc(C3CCN(Cc4cccnc4)CC3)nc2c1 | 0.753 | 13.5 | 5.18 | 16.9 | 5.02 | -10.5 | 15.5 | 32.2 | -0.529 | 12.2 | -6.96
CCN(C(=O)CN(C)C(c1cccc(F)c1)c1ccccn1)C1CC1 (configuration not stated) | -1.83 | -5.2 | -4.08 | 9.51 | 6.74 | -2.49 | 2.37 | 4.69 | 6.8 | 7.32 | -10.2
Cc1noc(C)c1C(=O)NCC(c1ccc(F)cc1)N(C)C (configuration not stated) | -3.62 | 8.11 | 1.69 | -12.4 | -3.25 | 0.924 | 0.898 | 16.5 | 5.94 | 13.4 | 0.216
COCC1CN(Cc2ccc(C)o2)Cc2cn(C)nc21 (configuration not stated) | -1.58 | 10.7 | -0.404 | 16.5 | -0.965 | -18.5 | 5.13 | -4.89 | 10.4 | 20 | -7.5
COc1ccnc(N2CCN(CC(=O)N3CCOCC3)CC2)n1 | -3.7 | 18.4 | 3.44 | -1.28 | -0.28 | -5.04 | 8.54 | -2.03 | 8.37 | 18.5 | -6.56
O=C(CCn1cnnc1)N1CCCC(c2ncc[nH]2)C1 (configuration not stated) | 1.63 | 5.48 | 11.6 | 0.524 | -6.27 | 2.27 | 8.52 | 6.13 | 3.23 | 12.5 | -7.06
